CYP2C19 activ = activators of human cytochrome P450 2C19; P33261; recombinant CYP2C19, luciferin-H EGE luminescence; active compounds read high; 0 = fully inhibited enzyme, 1 = untreated enzyme; activation factor at 5 µM; 96,000 tested, under 10 active;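 active = activation factor of at least 2 at 5 µM in the primary screen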;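 note: 0 = wells with 2.5 mM tranylcypromine and 1 = vehicle-only wells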
sEH activator = activators of human soluble epoxide hydrolase; P34913; purified human sEH enzymatic activity, activator screen; activation, % at 2 µM; 0.04% of 91,000 active; AID 717; in the data active = activation above about 37%
Target sequence (P34913 whole entry, looked up): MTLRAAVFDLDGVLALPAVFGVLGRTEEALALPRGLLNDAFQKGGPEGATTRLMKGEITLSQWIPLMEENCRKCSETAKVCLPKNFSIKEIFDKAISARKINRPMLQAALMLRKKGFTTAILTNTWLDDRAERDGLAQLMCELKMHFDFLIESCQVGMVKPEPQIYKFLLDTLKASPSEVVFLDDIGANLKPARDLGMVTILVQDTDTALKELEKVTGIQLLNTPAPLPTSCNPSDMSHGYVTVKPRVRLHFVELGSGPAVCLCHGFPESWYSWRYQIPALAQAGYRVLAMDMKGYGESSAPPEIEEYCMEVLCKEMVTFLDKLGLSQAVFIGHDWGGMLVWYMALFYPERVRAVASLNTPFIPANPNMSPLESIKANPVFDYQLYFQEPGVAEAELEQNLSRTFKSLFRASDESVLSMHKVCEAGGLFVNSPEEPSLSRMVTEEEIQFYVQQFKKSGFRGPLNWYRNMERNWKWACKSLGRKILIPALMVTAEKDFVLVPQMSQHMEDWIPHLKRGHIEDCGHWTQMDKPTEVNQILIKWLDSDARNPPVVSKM
sEH inhibitor = soluble epoxide hydrolase (human) inhibition; P34913; recombinant human sEH enzymatic activity assay; inhibition, % at 2 µM; 0.34% of 91,000 active; in the data active = inhibition above about 80%
CYP2C19 inhib = blocks human cytochrome P450 2C19; P33261; CYP2C19 Supersomes, luciferin-H EGE luminescence, 30 min; inhibition, % at 5 µM; 21% of 96,000 active;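 active = CYP2C19 inhibition above a set limit at 5 µM in the primary screen, cut at about 50% in these data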;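 note: plate controls were negative control wells for no effect and 2.5 mM tranylcypromine positive control for full effect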
CYP2C9 act = increases human cytochrome P450 2C9 activity; activation factor at 5 µM; P11712; recombinant CYP2C9, luciferin-H conversion, luminescence; active compounds read high; factor 1 = untreated enzyme, 0 = blocked; 1.4% of 96,000 active;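 active = activation factor of 2 or more for CYP2C9 at a 5 µM dose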;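 note: 0 = sulfaphenazole-blocked wells and 1 = vehicle-only wells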
CYP2C9 inhib = blocks human cytochrome P450 2C9; CYP2C9 Supersomes, luciferin-H conversion, luminescence; inhibition, % at 5 µM; 20% of 96,000 active;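 active = blocking of liver enzyme CYP2C9 beyond about 50% at 5 µM, limit read from the data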
An asterisk follows results filed as active; nt = no result shown. Rows were chosen to be rich in hits. Some 27% of all compounds tested hit in one or more screens of this group.

SMILES | CYP2C19 activ | sEH activator | sEH inhibitor | CYP2C19 inhib | CYP2C9 act | CYP2C9 inhib
COC(=O)c1ccc(S(=O)(=O)N2CCCCCC2)cc1 | 0.6 | 2 | -3 | 44 | 0.7 | 26
CC1(C)NC(=O)N(CCOCCOc2c(Cl)cc(Cl)cc2Cl)C1=O | 0.4 | 4 | -5 | 56* | 0.6 | 40
C=CCn1c(Sc2nncn2C)nc2c1c(=O)[nH]c(=O)n2C | nt | -1 | 1 | nt | nt | nt
O=C(COc1ccc(N2CC(C(=O)O)CC2=O)cc1)Nc1cccc(C(F)(F)F)c1 (stereo not given) | 1 | 2 | 1 | -4 | 1.2 | -20
CCOc1ncccc1C(=O)OCC(=O)c1cc(C)n(Cc2ccco2)c1C | 0.2 | -8 | 8 | 80* | 2.3* | -127
COc1ccc(/C=C/C(=O)c2nc3ccccc3n2CC(=O)c2ccc(OC)cc2)cc1 | 0.6 | 0 | 0 | 39 | 0.7 | 28
Cc1ccc(OCC(=O)NCc2ccccn2)cc1 | 0.2 | 2 | -1 | 76* | 0.9 | 9
O=C(CCN1CCN(c2ccccc2)CC1)Nc1nccs1 | 0.5 | 0 | -1 | 46 | 0.7 | 31
Cc1ccc(C)c(CSc2nnc(-c3cccnc3)n2N)c1 | 0.8 | 2 | 0 | 20 | 1.1 | -13
Cc1cc(C(=O)O)c(CSCc2cc(C(=O)O)oc2C)o1 | 0.8 | -12 | 7 | 22 | 1.7 | -75
Cc1ccc(NC(=O)CCN2CCN(C/C=C/c3ccccc3)CC2)cc1 | 0.8 | 6 | -3 | 16 | 0.9 | 13
CC(C)(C)NC(=O)c1cccc(NC(=O)c2ccc(NC(=O)c3ccco3)cc2)c1 | 0.3 | -8 | 8 | 74* | 0 | 97*
NC(=O)C1CC(O)CN1c1nc(CN2CCOCC2)nc2scc(-c3ccccc3)c12 (stereo not given) | 1 | 15 | -12 | 2 | 0.9 | 15
Cc1cc(-c2[nH]nc3c2C(c2ccc(Cl)cc2)C(C#N)=C(N)O3)c(C)s1 (stereo not given) | nt | 0 | 2 | nt | nt | nt
CCOC(=O)C(NCc1ccccc1)(NC(=O)c1ccccc1)C(F)(F)F (stereo not given) | 0.5 | -4 | 6 | 52* | 0.6 | 37
COc1ccc(CCNC(=O)COC(=O)c2cnc(C)cn2)cc1 | 1 | 0 | -2 | 5 | 0.7 | 27
O=C1C=C(NCc2ccco2)CC(c2ccc(Cl)cc2)C1 (stereo not given) | 0.4 | 0 | -2 | 62* | 0.7 | 32
Cc1nn(Cc2ccc(C(=O)Nc3ccccc3C(F)(F)F)o2)c(C)c1Br | 0.1 | -12 | 13 | 91* | 0.6 | 35
CCOC(=O)CSc1nnc([C@H](C)NC(=O)OC(C)(C)C)o1 | 0.9 | 4 | -4 | 12 | 1.1 | -9
CCOC(=O)CC1C(=O)NCCN1S(=O)(=O)c1ccc(Cl)cc1 (stereo not given) | 0.9 | 8 | -5 | 13 | 1.1 | -8
c1ccc(COc2ccc(OCCOCCn3cncn3)cc2)cc1 | 0.7 | -5 | 8 | 31 | 0.7 | 30
CCCCOc1ccccc1C1NC(=O)NC(C)=C1C(=O)OCCOCC (stereo not given) | 0.3 | 5 | -8 | 70* | 0.3 | 75*
Cc1ccc(OCCN2CCCCCC2)c(C)c1 | 0.4 | 8 | -8 | 58* | 0.8 | 15
CCCNC(=O)CN1C(=O)NC2(CCCc3cc(OC)ccc32)C1=O (stereo not given) | 1 | 0 | 3 | 3 | 1.1 | -15
O=C(CN1C(=O)C2CCCN2c2ncc(Cl)cc21)NCc1ccc2c(c1)OCO2 (stereo not given) | 0.6 | -6 | 8 | 40 | 0.8 | 16
SMILES | CYP2C19 activ | sEH activator | sEH inhibitor | CYP2C19 inhib | CYP2C9 act | CYP2C9 inhib
O=C(Nc1ccc(N2CCN(C(=O)c3ccccc3)CC2)cc1)c1ccc(Br)o1 | 0.9 | -24 | 22 | 10 | 0.7 | 30
CCCC(=O)c1c[nH]c(C(=O)NCCCN2CCOCC2)c1 | 1.1 | 0 | 0 | -13 | 1.2 | -16
CC1CC(C)CN(S(=O)(=O)c2ccc(C(=O)N3CCN(c4ccccc4)CC3)cc2)C1 (stereo not given) | 0.3 | nt | nt | 68* | 0.2 | 82*
N#CCSc1nnc(-c2ccccc2O)n1Cc1ccccc1 | 0.5 | -7 | 8 | 51* | 0.9 | 13
CCN1CCN(CC(=O)Nc2cccc(C)c2C)C(=O)C1=O | 1 | 9 | -10 | -4 | 1 | 1
CCn1nnnc1SCC(=O)Nc1sc(C)c(C)c1C#N | 0.8 | 2 | 0 | 19 | 0.2 | 79*
Cc1cc(C(=O)NCc2cc(C(=O)O)oc2C)c(C)o1 | 1.1 | 0 | 0 | -6 | 1 | 1
Cc1ccc(S(=O)(=O)N2CCOCC2)cc1C(=O)NCc1ccco1 | 0.9 | 4 | -4 | 12 | 1 | 1
O=C(CSc1nnc(Cc2ccccc2)o1)NC1CC2CCC1C2 (stereo not given) | 0.5 | -10 | 14 | 52* | 0.7 | 34
CCOC(=O)c1c(NC(=O)Cc2cccs2)sc(C(=O)N2CCCCC2)c1C | 0.3 | -13 | 15 | 65* | 0.3 | 65*
CC(C)NC(=O)C1CCCN(S(=O)(=O)c2cccs2)C1 (stereo not given) | 0.4 | 18 | -21 | 58* | 1 | 2
C=CCN(CC=C)S(=O)(=O)c1ccc2nc(NC(=O)C(C)C)sc2c1 | 0.2 | -13 | 14 | 81* | 0.1 | 93*
O=c1cc(-c2ccco2)oc2c1ccc1ccccc12 | 0.9 | -5 | 1 | 6 | 0.5 | 50
Cc1cc(C)c(S(C)(=O)=O)c(S(=O)c2ccc(Cl)cc2)n1 (stereo not given) | 1 | -3 | 2 | 1 | 0.4 | 58*
COc1ccccc1-n1c(C)nnc1SCC(=O)Nc1cccc(C(C)=O)c1 | 0.7 | -10 | 7 | 25 | 0.7 | 31
CSC(=NS(=O)(=O)c1ccc(C)cc1)SC | 0.8 | -7 | 5 | 21 | 2.1* | -106
Cc1nn(C)cc1/C=N\NC(=O)c1ccc2c(c1)c(C)c(C)n2Cc1ccccc1 | 0.2 | -6 | 7 | 76* | 0.2 | 83*
CCn1nnnc1SCC(=O)NCc1ccc2c(c1)OCO2 | nt | 9 | -3 | nt | nt | nt
CCOC(=O)CSc1nnc(-c2ccc(OC)cc2OC)o1 | 1.1 | -14 | 15 | -12 | 1.3 | -34
O=C(CSc1ncc(C(F)(F)F)cc1Cl)N1CCN(S(=O)(=O)c2ccccc2)CC1 | 0.2 | 8 | -8 | 81* | 1 | 0
CCOCCCN(C(=O)Cn1nnc2ccccc21)C(C(=O)NCc1ccco1)c1ccncc1 (stereo not given) | 0.9 | 11 | -12 | 11 | 0.9 | 14
Cc1cc2ncn(-c3ncnc4sc5c(c34)CCC(C)C5)c2cc1C (stereo not given) | 0.2 | -14 | 17 | 80* | 0.6 | 43
Cc1nnc(Nc2ccc(C(=O)N3CCOCC3)cc2)c2ccccc12 | 0.9 | 7 | -6 | 12 | 0.6 | 41
O=C1CCC(=O)N1c1nc2n(n1)C(c1ccccc1)C=C(c1ccc(Br)cc1)N2 (stereo not given) | 0.5 | -2 | 2 | 49 | 0.4 | 61*
